From PubChem
In the library only some 19% were active in any assay of this set; here they are far more common.
HT1080-NT tox = kills 2HG-producing HT-1080-NT fibrosarcoma cells; HT-1080-NT fibrosarcoma viability, CellTiter-Glo ATP luminescence, 48 h; AID 686970; hit rate 1.6% among 360,000; Potency, µM (doses to about 46.1 µM), without a hit: top-dose activity, negative = less viability, hits mostly cytotoxic;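 also: NT is the 2HG producing partner of a matched IDH1 knockdown line; potency is read from the fitted curve at half-maximal effect; 0% = DMSO-treated cells and -100% = media-only wells without cells; nearly all actives have a fitted effect of over 55% in size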
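A 48-hour cytotoxicity screen used HT-1080-NT cells plated 2 hours before compound delivery. ATP-based CellTiter-Glo luminescence measured viability, normalized to DMSO and no-cell controls.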
DT40 TDP1 no CPT = qHTS for Inhibitors of human tyrosyl-DNA phosphodiesterase 1 (TDP1): qHTS in cells in absence of CPT; hit rate 15% among 420,000; Potency, µM (highest dose often 46.2 µM), for the others: at the top dose activity change, negative = growth inhibition, hits mostly inhibitors; DT40 Tdp1-/- hTDP1 cells, no CPT, ATP luminescence, 48 h; also: potency is read from the fitted curve at half-maximal effect; nearly all actives have a fitted effect of over 55% in size
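No-CPT arm: Tdp1-/-;hTDP1 DT40 cells (400/well) plus compounds, incubated ≥48 hr at 37 °C. Readout CellTiter-Glo luminescence.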
DT40 TDP1 CPT = DT40-hTDP1 cell growth loss with CPT | hit rate 12% among 420,000 | Potency, µM (doses to about 46.2 µM), for the others: at the highest dose activity change, negative = growth inhibition, most hits filed as inhibitors | chicken DT40 Tdp1-/-;hTDP1 cells + 20 nM CPT, ATP luminescence, 48 h; also: potency is read from the fitted curve at half-maximal effect; nearly all actives have a fitted effect of over 55% in size
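Chicken DT40 Tdp1-/- cells stably complemented with human TDP1 were seeded at 400 cells/well in medium containing 20 nM camptothecin, exposed to pin-transferred compounds, and grown at 37 °C for at least 48 hr. Viability was read as ATP luminescence.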
IL-1B inflam inh = inhibitors of inflammasome signaling (IL-1 beta secretion). THP-1 LPS/ATP IL-1B secretion, AlphaLISA, 16 h; stronger effect = lower value. AID 743279. activity change, % at 57.5 µM. hit rate 4.7% among 360,000; in the data active = activity change below about -50%; inconclusive = mostly about -30% to -49%
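Secreted IL-1B measured by AlphaLISA bead assay after 16 h compound exposure of THP-1 cells; compounds (final up to 57.5 uM) added 1 h before LPS (250 ng/mL) and ATP (1.25 mM) stimulation; lower signal means less secretion.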
HT1080 IDH1KD tx = HT-1080 IDH1 knockdown cell toxicity (counter line); hit rate 2% among 360,000; Potency, µM (top dose mostly 46.1 µM), for the others: at the highest dose activity, negative = toxicity, usual class: cytotoxic; AID 686971; HT-1080 IDH1 knockdown viability, ATP luminescence, 48 h;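 also: potency is read from the fitted curve at half-maximal effect; 0% = DMSO wells and -100% = cell-free medium wells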
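CellTiter-Glo luminescence after 48 h compound exposure at 37 degrees C of IDH1-knockdown HT-1080 cells in 5% FBS RPMI. %Activity scaled between DMSO wells and cell-free media wells, with curves fitted and assigned curve classes.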
Numbers without * were called inactive; u = inconclusive; x = not tested or not shown. Unless noted, calls follow the shape of the dose curve; as a rule, active = well fitted curve in the direction sought with a large enough effect; inconclusive = small, poorly fitted or top-dose-only effect, or another doubt; inactive = no such curve, though single readings can be large; an effect the other way counts as inactive or inconclusive. Unless noted, % is scaled to controls: 0 for no effect and ±100 for the full control effect.

SMILES | HT1080-NT tox | DT40 TDP1 no CPT | DT40 TDP1 CPT | IL-1B inflam inh | HT1080 IDH1KD tx
O=C(c1ccccc1)c1cccc(NC(=O)c2ccc(Br)o2)c1 | -21% | u | u | -64* | -24%
O=[N+]([O-])c1ccc(/C=N/NS(=O)(=O)c2ccc(Cl)cc2)o1 | -1% | 16µM* | 9.2µM* | -3 | -1%
O=[N+]([O-])c1cc(CN2CCCCCC2)ccc1O | 12% | -11% | 6% | 12 | 16%
O=C(NC(=S)NCc1ccccc1)c1cccs1 | 0% | 10% | 23% | -3 | 1%
CCOC(=O)C1CCN(c2c(N3CCN(Cc4ccccc4)CC3)c(=O)c2=O)CC1 | -1% | -14% | 4% | 0 | -3%
Cc1cccc2nc(-c3cccnc3)c(Nc3ccccc3)n12 | -5% | u | -28% | u | -7%
CCCCCCCCN1C(=O)[C@H](CC(=O)N2CCN(C(=O)OCC)CC2)C[C@@]2(C(=O)OC)CCCCC=C12 | u | 21µM* | u | -8 | u
COc1cccc(NC(=O)C2(C)CCN2C(=O)CCc2ccc(Cl)cc2Cl)c1 (centres undefined) | -19% | u | u | -20 | -18%
CC(=O)c1ccc(-c2[nH]c3ccccc3c2CCN2C(=O)c3ccccc3C2=O)cc1 | 4% | u | u | 12 | 2%
Cc1ccc(S(=O)(=O)Nc2ccc(-c3cn4ccc(C)cc4n3)cc2)cc1 | -16% | 15µM* | u | -12 | -3%
CC/C(=C/c1sc2ccccc2[n+]1CC)SC | 6% | 12µM* | 13µM* | 3 | 8%
NNc1ccc(S(=O)(=O)N2CCCCC2)cn1 | -15% | -21% | -22% | 9 | -7%
COc1ccc(C(=O)CC(=O)c2ccccc2O)cc1OC | -21% | u | u | 3 | -28%
Cc1ccccc1NC(=S)N1CCN(c2ccccc2Cl)CC1 | -8% | 12µM* | 15µM* | 3 | -9%
COc1cccc(C(=O)Nc2ccccc2C(=O)NC2CC2)c1 | -2% | 0% | u | u | -5%
O=C(Nc1ccccc1)N1CC=C(c2ccc(F)cc2)CC1 | -8% | 13µM* | u | 0 | -6%
COc1ccccc1CNC(=O)CCC1N=C2c3ccccc3N=C(SCC(N)=O)N2C1=O (centres undefined) | x | 3.7µM* | 29µM* | x | x
CN1CC(=O)NC1=NC(=O)c1ccc(Cl)c(S(=O)(=O)N2CCCCCC2)c1 | -20% | 8.2µM* | u | 4 | -16%
FC(F)(F)c1ccc(C2[C@H]3CN(Cc4ccc(-c5ccccc5)cc4)[C@H](c4ccccc4)C34CC2(c2ccccc2)C4)cc1 (some centres undefined) | 11% | u | u | 10 | 12%
Cc1[nH]c(C)c(S(=O)(=O)Nc2cccc(Cl)c2C)c1C(=O)N1CCCCC1 | -15% | u | u | u | -10%
CCN1C(=O)[C@H]2[C@@H](c3ccc(C)cc3)N[C@]3(CCCN(Cc4ccc(Cl)cc4)C3=O)[C@H]2C1=O | 4% | 21µM* | u | 14 | -1%
Cc1cc(NC(=O)C(Cl)Cl)cc2c1OCO2 | 3% | u | -28% | -8 | -4%
COc1ccc(OC)c(NC(=O)Cn2c(=O)c3cccn3c3ccccc32)c1 | x | 12µM* | u | x | x
COCCNC(=O)C1(C)CCN(C(=O)c2ccc(C(F)(F)F)nc2C)C1 (centres undefined) | u | 19% | 1% | 14 | 12%
CC(CCc1ccc(O)cc1)N1CCOc2c(O)cc(-c3nc4ccccc4s3)cc2C1 (centres undefined) | x | 16µM* | 18µM* | x | x
SMILES | HT1080-NT tox | DT40 TDP1 no CPT | DT40 TDP1 CPT | IL-1B inflam inh | HT1080 IDH1KD tx
CCOc1ccccc1N1CCN(S(=O)(=O)c2ccc(C3CCCCC3)cc2)CC1 | x | u | -25% | x | x
CC(C)Cc1nnc(NC(=O)C2CCCN(C(=O)c3ccc(Cl)cc3)C2)s1 (centres undefined) | 2% | u | u | 15 | -1%
COc1cccc(NC(=O)c2cc(Cl)nnc2Cl)c1 | 12µM* | 8.2µM* | 0.52µM* | -92* | u
NC(=O)CC(NC(=O)c1ccccc1)c1ccc(N2CCc3ccccc3C2)c([N+](=O)[O-])c1 (centres undefined) | -3% | u | u | 0 | 0%
CCOc1cc(NC(=S)Nc2ccccc2OC)c(OCC)cc1NC(=O)c1ccccc1C | -1% | u | u | u | -6%
CCCCN1CCc2c([nH]c3ccccc23)C1=O | 4% | -4% | -1% | -1 | 12%
C=CCN1C(=O)c2ccc(C(=O)N(CC)CC(=O)Nc3c(F)cccc3F)cc2C1=O | 6% | -2% | -3% | 9 | 6%
Cc1c(NC(=O)C(C)OC(=O)/C=C/c2ccc(OC(F)F)cc2)c(=O)n(-c2ccccc2)n1C (centres undefined) | -6% | -4% | -2% | -6 | 1%
O=C(NCCN1CCN(Cc2ccccc2)CC1)C1c2ccccc2C(=O)N2CCc3ccccc3C12 (centres undefined) | -12% | -17% | -30% | -8 | 1%
CCOC(=O)c1sc(Nc2nc3c(OC)cccc3s2)cc1C | -23% | 16µM* | u | u | u
COc1ccc(OC)c(C(c2nnnn2Cc2ccccc2)N2CCN(C3CCCCC3)CC2)c1 (centres undefined) | -5% | u | 18µM* | -30 | -3%
CS(=O)(=O)c1ccccc1-c1nnc(NC(=O)Cc2ccccc2)o1 | -17% | -1% | -13% | -50* | 1%
CC1CCN(c2oc(/C=C/c3ccc(F)cc3)nc2C#N)CC1 | x | 15µM* | u | x | x
CCSc1nc2ccccc2c(=O)n1CCc1ccc(OC)c(OC)c1 | -5% | 12µM* | 13µM* | -6 | -16%
CC(CNC(=O)Cn1ccc2cc(S(=O)(=O)N3CCCCCC3)ccc21)c1ccccc1 (centres undefined) | x | u | 16µM* | x | x
COC(=O)c1cc(NC(=O)CC(=O)c2cccc(N)c2)cc(C(=O)OC)c1 | u | -5% | 5% | 5 | 21µM*
C[C@@H](c1ccccc1)N1C[C@H](COCc2ccccc2)Oc2cc(N3CCC[C@H]3CO)ccc2S1(=O)=O | -14% | u | u | -12 | -14%
C[C@H](CO)N1C[C@H](C)[C@@H](CN(C)C(=O)Nc2ccc3c(c2)OCO3)Oc2c(NS(=O)(=O)c3ccc(F)cc3)cccc2C1=O | 1% | -13% | 0% | 15 | 5%
CCc1cc(=O)oc2c3c(cc(OCC(=O)NCCN4CCOCC4)c12)OC(C)(C)CC3 | -8% | u | -9% | 0 | -13%
Cc1nc(-n2nc(C)c(Cc3ccccc3Cl)c2C)sc1C(=O)N1CCCCC1C (centres undefined) | x | 21µM* | u | x | x
